20 compounds from PubChem BioAssay (NCATS) can be followed below.

Records with an inconclusive call do not appear. The source made the active and inactive calls. Calls come from the whole dose curve; as a rule, active = well fitted curve in the direction sought with a large enough effect; inconclusive = small, poorly fitted or top-dose-only effect, or another doubt; inactive = no such curve, though single readings can be large; an effect the other way counts as inactive or inconclusive.

Assay [1] in a line: Cell Viability - LYMP2-012 (AID 982).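 Note: cellular ATP by luciferase luminescence where a drop means cytotoxicity; cells exposed to compound for one day before reading; nearly all actives have a fitted effect of over 55% in size.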 Note: potency is the fitted concentration of half-maximal effect.
A short description of assay [2]: Cell Viability - LYMP2-014 (AID 983). Note: nearly all actives have a fitted effect of over 50% in size. Note: potency is the fitted concentration of half-maximal effect. A digest of the protocol: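 Human lymphoblastoid cells (2500/well) were pre-incubated 5 hr at 37 C, then exposed to compounds in complete medium for 24 hr at 37 C. Intracellular ATP was read by CellTiter-Glo luminescence after 30 min at room temperature; AC50 from Hill fits.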
Assay [3] is described as follows: Cell Viability - LYMP2-016 (AID 984). Note: nearly all actives have a fitted effect of over 55% in size. Note: potency is the fitted concentration of half-maximal effect. The method, boiled down: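 Acute toxicity in a Coriell human lymphoblastoid line is scored as loss of intracellular ATP over 24 h of treatment in complete medium. CellTiter-Glo signal is fitted across concentrations with the Hill equation to give AC50.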
Assay [4] is described as follows: Cell Viability - LYMP2-018 (AID 985).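 Note: compound exposure lasted 24 hr at 37 °C; nearly all actives have a fitted effect of over 50% in size.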 Note: potency is the fitted concentration of half-maximal effect. A digest of the protocol:
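Human lymphoblastoid cells (2500/well) were pre-incubated 5 hr at 37 C, then exposed to compounds for 24 hr at 37 C in complete medium. Viability was read as intracellular ATP by CellTiter-Glo luminescence; AC50 values came from Hill-equation fits.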

A short description of assay [5]: Cell Viability - LYMP2-020 (AID 986). Note: nearly all actives have a fitted effect of over 55% in size. Note: potency is the fitted concentration of half-maximal effect. A digest of the protocol: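 Human lymphoblastoid cells, 2500/well, were pre-incubated 5 hr at 37 C, then exposed to compounds for 24 hr at 37 C in complete medium. Intracellular ATP was read by CellTiter-Glo luminescence, and AC50 was derived by Hill fitting of concentration-response data.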
Assay [6] in a line: Cell Viability - LYMP2-022 (AID 987). Note: nearly all actives have a fitted effect of over 55% in size. Note: potency is the fitted concentration of half-maximal effect. The method, boiled down: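 Human lymphoblastoid cells, 2500/well, preincubated 5 hr at 37 C, then exposed to compounds over a concentration range for 24 hr at 37 C in complete medium. Viability read as intracellular ATP by CellTiter-Glo luminescence after 30 min at room temperature; AC50 from Hill fits.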
The nature of assay [7]: Cell Viability - LYMP2-024 (AID 988). Note: nearly all actives have a fitted effect of over 60% in size. Note: potency is the fitted concentration of half-maximal effect. The method, boiled down: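 Human lymphoblastoid cells (2500/well) in complete medium were preincubated 5 hr at 37 C, then exposed to compounds for 24 hr at 37 C. Intracellular ATP was read by CellTiter-Glo luminescence; AC50 from Hill-equation fits of concentration-response data.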
The nature of assay [8]: Cell Viability - LYMP2-026 (AID 989). Note: nearly all actives have a fitted effect of over 50% in size. The method, boiled down: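 Human lymphoblastoid cells (2500/well) in complete medium were preincubated 5 hr at 37 C, then exposed to compounds for 24 hr at 37 C. Cellular ATP was read by CellTiter-Glo luminescence; AC50 from Hill-equation fits of concentration-response data.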
The nature of assay [9]: Cell Viability - LYMP1-002 - Assay at 40 hr (AID 994). Note: nearly all actives have a fitted effect of over 60% in size. Note: potency is the fitted concentration of half-maximal effect. The method, boiled down:
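Human lymphoblastoid cells, 2500/well in complete medium, were preincubated 5 hr at 37 C, then exposed to compounds for 40 hr at 37 C. Intracellular ATP was read by CellTiter-Glo luminescence after 30 min at room temperature; AC50 from Hill-equation fits.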

The target of assay [10] is Alpha-galactosidase A (Homo sapiens) (UniProt P06280). The experiment in a line: Counterscreen for Glucocerebrosidase Inhibitors: qHTS Assay for Human alpha-Galactosidase at pH 4.5 (AID 992). A digest of the protocol:
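Concentration-response curves (0.7 nM to 77 uM final) were modeled with the Hill equation to give AC50. Reactions: 2 nM enzyme, 80 uM fluorogenic alpha-galactoside, pH 4.5 citric acid buffer, 20 min, room temperature.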
On the technique in general: A counterscreen serves to expose hits that act by an unwanted route or on another target.

Alpha-galactosidase A (Homo sapiens), sequence (P06280 whole entry, looked up): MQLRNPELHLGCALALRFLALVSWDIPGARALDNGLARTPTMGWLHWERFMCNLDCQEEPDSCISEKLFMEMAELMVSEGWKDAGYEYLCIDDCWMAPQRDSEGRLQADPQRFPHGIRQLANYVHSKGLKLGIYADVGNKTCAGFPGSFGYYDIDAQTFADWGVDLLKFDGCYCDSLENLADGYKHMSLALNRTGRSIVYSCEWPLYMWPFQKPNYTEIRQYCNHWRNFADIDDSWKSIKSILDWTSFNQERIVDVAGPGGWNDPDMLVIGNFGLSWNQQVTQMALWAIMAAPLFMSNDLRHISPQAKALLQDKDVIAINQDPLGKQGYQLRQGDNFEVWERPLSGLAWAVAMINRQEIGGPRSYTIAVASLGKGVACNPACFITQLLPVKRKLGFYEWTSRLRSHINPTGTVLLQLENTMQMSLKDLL

For the compound `CC(C)(C)CC(C)(C)c1ccc(OCCO)cc1`, the Potency result in assay [1], in assay [2], in assay [3], in [4], in assay [5] and in assay [6] was “inactive” each time. Besides, the Potency entry in assay [7] and in assay [9] was “inactive” throughout. In addition, in assay [8], the compound was classed as inactive.
As for `C=C1C(CCl)(CCl)C2(Cl)C(Cl)C(Cl)C1(Cl)C2(Cl)Cl` (stereo unspecified), the Potency in [1] was 39.8 µM (active); in assay [2] it was 50.1 µM (active); in assay [3] it was 50.1 µM (active); in assay [4] it was 50.1 µM (active); in assay [5], 50.1 µM (active); in [6] it was 39.8 µM (active). The Potency in assay [7] was 39.8 µM (active).
With `OCc1ccccc1`, the Potency result in [1], in assay [2], in [3], in assay [4], in [5] and in [6] was “inactive” in each case. Moreover, the Potency entry in assay [7] and in [9] was “inactive” throughout. Moreover, the call in assay [8] was inactive.
Consider `Nc1ncnc2c1ncn2[C@H]1CC[C@@H](CO)O1`, for which the Potency entry in [1], in assay [2], in [3], in assay [4], in assay [5] and in assay [6] was “inactive” each time. Also, the Potency entry in [7] and in assay [9] was “inactive” each time. The outcome in assay [8] was inactive.
Consider `OCl`, for which the Potency result in assay [1], in [2], in [3], in assay [4], in [5] and in [6] was “inactive” in each case. The Potency result in assay [7] and in [9] was “inactive” each time. Besides, the compound was classed as inactive in assay [8].
Turning to `Nc1nccs1`, the Potency result in assay [1], in assay [2], in [3], in assay [4], in assay [5] and in assay [6] was “inactive” each time. Also, the Potency entry in assay [7] and in [9] was “inactive” in each case. Also, the compound was called inactive in assay [8].
As to `Cc1cc(C)c(NC(=O)C[C@H](CC(=O)O)c2cccc3ccccc23)c(C(=O)N2CCC3(CCCC3)CC2)c1`, in [10], the compound was called inactive.
Turning to `[O-][N+](=Nc1ccccc1)c1ccccc1`, the Potency result in assay [1], in [2], in assay [3], in assay [4], in [5] and in [6] was “inactive” in each case. Further, the Potency result in assay [7] and in assay [9] was “inactive” each time. Moreover, in [8], the outcome was inactive.
On to `O=P(O)(O)O`, for which the Potency entry in [1], in assay [2], in assay [3], in [4], in [5] and in assay [6] was “inactive” each time. In addition, the Potency entry in assay [7] and in assay [9] was “inactive” throughout. In addition, in [8], the outcome was inactive.
On to `Cc1ncc[nH]1`, for which the Potency result in assay [1], in assay [2], in assay [3], in [4], in assay [5] and in [6] was “inactive” in each case. In addition, the Potency entry in assay [7] and in [9] was “inactive” throughout. Further, the compound was classed as inactive in [8].
As to `CO/N=C(/C(=O)N[C@@H]1C(=O)N2C(C(=O)O)=C(COC(N)=O)CS[C@H]12)c1ccco1`, the Potency entry in assay [1], in assay [2], in assay [3], in assay [4], in assay [5] and in assay [6] was “inactive” each time. Besides, the Potency result in assay [7] and in [9] was “inactive” throughout. Also, the compound was classed as inactive in [8].
As to `C[C@@](Cc1ccc(O)c(O)c1)(NN)C(=O)O`, in [10], the compound was classed as inactive.
With `CCCCO`, the Potency result in [1], in [2], in assay [3], in [4], in assay [5] and in assay [6] was “inactive” throughout. For the same compound, the Potency entry in assay [7] and in assay [9] was “inactive” throughout. In assay [8], the call was inactive.
Regarding `CO`, the Potency entry in assay [1], in assay [2], in [3], in [4], in [5] and in assay [6] was “inactive” throughout. The Potency result in assay [7] and in assay [9] was “inactive” in each case. For the same compound, in [8], the result was inactive.
As for `CC1=CCC2CC1C2(C)C` (stereo unspecified), the Potency entry in assay [1], in [2], in [3], in assay [4], in assay [5] and in assay [6] was “inactive” in each case. Also, the Potency result in assay [7] and in [9] was “inactive” throughout. For the same compound, in [8], the compound was called inactive.
In the case of `OCC(O)CO`, the Potency result in [1], in assay [2], in assay [3], in assay [4], in [5] and in [6] was “inactive” in each case. Also, the Potency result in [7] and in [9] was “inactive” each time. In addition, the call in assay [8] was inactive.
Consider `CC/C=C\C/C=C\C/C=C\CCCCCCCC(=O)O`, for which the results for the Potency in [6] and in assay [7] were 50.1 µM (active) and 39.8 µM (active), respectively. Besides, the Potency result in assay [9] is “inactive”.
`C[C@H]1O[C@@H](O[C@H]2[C@@H](O)C[C@H](O[C@H]3[C@@H](O)C[C@H](O[C@H]4CC[C@@]5(C)[C@H](CC[C@@H]6[C@@H]5C[C@@H](O)[C@]5(C)[C@@H](C7=CC(=O)OC7)CC[C@]65O)C4)O[C@@H]3C)O[C@@H]2C)C[C@H](O)[C@@H]1O`: the Potency in assay [4] is 0.158 µM (active); in assay [6] it was 0.251 µM (active); in assay [7], 0.158 µM (active); in [9] it was 0.158 µM (active).
For `CC(C)O`, the Potency result in assay [1], in assay [2], in [3], in [4], in [5] and in assay [6] was “inactive” in each case. Also, the Potency entry in assay [7] and in [9] was “inactive” throughout. Also, the outcome in [8] was inactive.
With `c1ccc2ccccc2c1`, the Potency entry in assay [1], in assay [2], in assay [3], in assay [4], in assay [5] and in assay [6] was “inactive” each time. Further, the Potency result in [7] and in assay [9] was “inactive” throughout. For the same compound, the compound was called inactive in [8].
